The supplement of paper PMC10338343
± gives the standard deviation. In all, about 3,700 sequences were measured (“pre-steady-state target cleavage rate”: median about 0.02, highest 2% from about 0.23 on). The full list was thinned out, with the highest values kept by preference.

system: MILI (PIWIL2) piRISC loaded with Kctd7 piRNA (26 nt); experiment: pre-steady-state target cleavage rate (min^-1); MIWI and MILI are mouse PIWI proteins and EfPiwi is from a freshwater sponge; tags in brackets are library labels; higher = faster piRNA-guided slicing of the target; conditions: guide: Kctd7 piRNA 5'p-UGUUAAUCUCUCAGAGAAGGUGACAG; auxiliary factor: 500 nM mouse GTSF1
How it was run: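 The pre-steady-state cleavage rate was calculated from a burst-and-steady-state fit. Data came from Cleave-'n-Seq, in which […] transcribed, DNA-blocked target RNA library was mixed with 1 nM active affinity-purified piRISC carrying one synthetic guide, with or without 500 nM GTSF1 partner protein, in HEPES–potassium acetate buffer at 33 °C for 0–8 or 0–960 min. Uncleaved targets were sequenced and normalised to depth and to weakly complementary targets, three trials were pooled, and k3 was capped at 0.0001 min^-1.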
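Also: 1 nM active piRISC with 0.1 nM target library at 33 °C single turnover.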

| Sequence | pre-steady-state target cleavage rate |
| --- | --- |
| UAGUGAGACACCUUCUCUGAGAGAUUAACA | 0.185 ± 0.011 |
| UAGUGAGUCACCUUCUCUGAGAGAUAUACA | 0.0915 ± 0.025 |
| UAGUGACACAGCUUCUCUGUGAGAUUAACA | 0.0271 ± 0.0057 |
| UAGUCUGUCAACCUUCUCUGAGAGAUUAACA | 0.0716 ± 0.011 |
| UAGUCUGUCACCUUCUCUGAGAGAAUUAACA | 0.32 ± 0.051 |
| UAGUGAGUCACCUUCUCUGAGAGAUAACA | 0.107 ± 0.038 |
| UAGUGACAGACCUUCUGUGAGAGAUUAACA | 0.087 ± 0.012 |
| UAGUGAGUCAGCUACUCUGAGAGAUUAACA | 0.135 ± 0.01 |
| UAGUGUGUCACCUUCUCUGAGAGAUUAACCA | 0.236 ± 0.021 |
| UAGUGAGUCACCUUCUCUGAGAGAUUAAUA | 0.217 ± 0.03 |
| UAGUGACACACCUUCUCUGAGAGAUCAACA | 0.0804 ± 0.024 |
| UAGUGUGUCACCUUCUCUGAGAGAUUUACA | 0.266 ± 0.047 |
| UAGUGUGUCACCAUCUCUGAGAGAUUUACA | 0.158 ± 0.033 |
| UAGUGACUCACCUUCUCUGAGAGAUUCACA | 0.314 ± 0.091 |
| UAGUGAGUCACCUUCCUCUGAGAGAUUAACA | 0.148 ± 0.019 |
| UAGUGACAGUCCUUCUAUGAGAGAUUAACA | 0.0377 ± 0.013 |
| UAGUCUGUCACCUUCUCUGAGAAAUUAACA | 0.143 ± 0.018 |
| UAGUGACUCACCUUCUGUGAGAGAUUUUGA | 0.00903 ± 0.0039 |
| UAGUGUGUCACCUUUCUCUGAGAGAUUAACA | 0.187 ± 0.016 |

| Sequence | pre-steady-state target cleavage rate |
| --- | --- |
| UAGUGACACACCUUCUCUGAUGAGAUUAACA | 0.00949 ± 0.0043 |
| UAGUCUGUCACCUUCUCUGAGAGAUCAACA | 0.114 ± 0.018 |
| UAGUCUGUCUCCUACUCUGAGAGAUUAACA | 0.157 ± 0.0082 |
| UAGUGUGCACCUUCUCUGAGAGAUUAACA | 0.196 ± 0.024 |
| UAGUGUGCUCACCUUCUCUGAGAGAUUAACA | 0.205 ± 0.013 |
| UAGUAUGUCACCUUCUCUGAGAGAUUAACA | 0.211 ± 0.019 |
| UAGUGAGUCACGUUCUCUGUGAGAUUAACA | 0.0376 ± 0.0033 |
| UAGUGACACACCUUGUCUGAGACAUUAACA | 0.0978 ± 0.026 |
| UAGUGACUCACCUAGUCUGAGAGAUUAACA | 0.0896 ± 0.0089 |
| UAGUGACUCACCUUCUCUGAGAGAUUCAACA | 0.221 ± 0.035 |
| UAGUGAGUCACCUUCUCUGAGAGAUUAUCA | 0.197 ± 0.037 |
| UAGUGAGUCACCUUCUCUGAGAGAUUACA | 0.153 ± 0.033 |
| UAGUCUGUCACCUUGUCUGAGAGAUUAACA | 0.133 ± 0.016 |
| UAGUGACACACCUACUCUGAGACAUUAACA | 0.0243 ± 0.0072 |
| UAGUCUGUCACCUUCUCUGAGAGACUUAACA | 0.145 ± 0.024 |
| UAGUGAGUCACCUUCUCUGAGAGCUUAACA | 0.155 ± 0.026 |
| UAGUGACUCACCUUCUCUGAGAGUUUAACA | 0.118 ± 0.028 |
| UAGUCAUGUCACCUUCUCUGAGAGAUUAACA | 0.238 ± 0.023 |
